Drawing on PubChem BioAssay (Tox21), this text covers Potency for eight compounds.

Each structure is given as a SMILES string. Inconclusive results are not listed. Active and inactive are the calls of the source. Unless noted, calls follow the shape of the dose curve; as a rule, active = well fitted curve in the direction sought with a large enough effect in the repeat runs; inconclusive = weak or mixed curves; inactive = no such curve, though single readings can be large; an effect the other way counts as inactive or inconclusive.

Test [1] is described as follows: qHTS assay to identify small molecule agonists of the peroxisome proliferator-activated receptor delta (PPARd) signaling pathway - cell viability counter screen (AID 743211). Also: nearly all actives have a fitted effect of over 55% in size. Also: potency is read from the fitted curve at half-maximal effect. Put shortly: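 HEK293H PPARd-bla, 3000 cells/well; 5 h preincubation 37C/5% CO2; cpd in DMSO, 17 h 37C; B/G FRET substrate 2 h RT; CellTiter-Glo 30 min RT, luminescence.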
In general terms: Quantitative high-throughput screening tests each substance at several concentrations.

For test [2], the target named is Peroxisome proliferator-activated receptor delta (Homo sapiens) (UniProt Q03181). The experiment in a line: qHTS assay to identify small molecule agonists of the peroxisome proliferator-activated receptor delta (PPARd) signaling pathway (AID 743212; calls by dose curve). Put shortly:
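Tox21 library screened in GeneBLAzer PPARd UAS-bla HEK293H cells. After compound treatment at 37 C, a FRET-based beta-lactamase substrate was applied for 2 h and fluorescence recorded.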

A short description of test [3]: qHTS assay to identify small molecule antagonists of the peroxisome proliferator-activated receptor delta (PPARd) signaling pathway - cell viability counter screen (AID 743213). Also: nearly all actives have a fitted effect of over 50% in size. Also: potency is read from the fitted curve at half-maximal effect. Put shortly: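 PPARd-bla HEK293H cells (3000/well) got compound plus 300 nM L165041 agonist for 17 h at 37 C. Viability in the same wells came from CellTiter-Glo luminescence after 30 min at room temperature.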

Test [4] addresses Peroxisome proliferator-activated receptor delta (Homo sapiens) (UniProt Q03181). Kind of test: qHTS assay to identify small molecule antagonists of the peroxisome proliferator-activated receptor delta (PPARd) signaling pathway (AID 743215; active = well fitted inhibition curve with a large enough effect in the signal ratio in the repeat runs, not every such curve was filed as active; the % refers to the signal ratio;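 also: cells stimulated with agonist L165041 at 300 nM final during compound exposure; series mostly up to about 62 µM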). Put shortly: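 Here, a reporter line (HEK293H, beta-lactamase under a UAS) measures PPARd signaling. Compounds are tested against agonist L165041 at 300 nM final concentration over 17 h at 37 C, with fluorescence read after substrate.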

Test [5] addresses Vitamin D3 receptor (Homo sapiens) (UniProt P11473). Kind of test: qHTS assay to identify small molecule agonists of the vitamin D receptor (VDR) signaling pathway (AID 743222; calls by dose curve). Put shortly: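 Tox21 cell reporter format: VDR-bla line, 16 h compound exposure in 5% CO2 at 37C, then fluorescence intensity after 2 h with LiveBLAzer B/G FRET substrate.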
For test [6] the target is unchanged. Kind of test: qHTS assay to identify small molecule antagonists of the vitamin D receptor (VDR) signaling pathway (AID 743223; active = well fitted inhibition curve with a large enough effect in the signal ratio in the repeat runs, not every such curve was filed as active; the % refers to the signal ratio). Put shortly: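 Antagonist mode uses 1alpha,25-dihydroxyvitamin D3 at 3 nM final as stimulus. VDR-bla cells receive compounds in DMSO, incubate 16 h at 37C, then a beta-lactamase FRET substrate for 2 h at room temperature before fluorescence measurement.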

Test [7] can be described thus: qHTS assay to identify small molecule agonists of the vitamin D receptor (VDR) signaling pathway - cell viability counter screen (AID 743224). Also: nearly all actives have a fitted effect of over 50% in size. Also: potency is read from the fitted curve at half-maximal effect. Put shortly:
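CellTiter-Glo viability readout on VDR-bla cells, measured after 16 h of compound treatment at 37C in the same wells.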

A short description of test [8]: qHTS assay to identify small molecule antagonists of the vitamin D receptor (VDR) signaling pathway - cell viability counter screen (AID 743225). Also: nearly all actives have a fitted effect of over 50% in size. Also: potency is read from the fitted curve at half-maximal effect. Put shortly:
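Read-out: CellTiter-Glo luminescence measured 30 min after reagent addition at room temperature. Cells were VDR-bla HEK 293T exposed 16 h at 37C, 5% CO2, to compound with 3 nM final calcitriol agonist.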

Test [9] is described as follows: qHTS assay to identify small molecule agonists of the NFkB signaling pathway - cell viability counter screen (AID 1159515; calls by dose curve; also: nearly all actives have a fitted effect of over 55% in size; also: potency is read from the fitted curve at half-maximal effect). Put shortly: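 Tox21 library compounds were tested for cytotoxicity against NFkB-bla ME-180 cells during a 5 hr exposure at 37 C. CellTiter-Glo luminescence served as the viability read-out.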
A short description of test [10]: qHTS assay to identify small molecule agonists of the endoplasmic reticulum stress response signaling pathway (AID 1159516; active = well fitted activation curve with a large enough effect in the signal ratio in the repeat runs, not every such curve was filed as active; the % refers to the signal ratio). Put shortly: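 Fluorescence at 460 and 530 nm (405 nm excitation) reports beta-lactamase from an ER stress response element in HeLa cells treated 5 hr at 37 C.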
Test [11] can be described thus: qHTS assay to identify small molecule antagonists of the retinoid-related orphan receptor gamma (ROR-gamma) signaling pathway - cell viability counter screen (AID 1159520). Also: nearly all actives have a fitted effect of over 50% in size. Also: potency is read from the fitted curve at half-maximal effect. Put shortly:
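Tet-on ROR gamma CHO cells were given compounds for 2 hr, then doxycycline hyclate at 1 uM final, and incubated 16 hr at 37 C. Viability was measured as ATP content by CellTiter-Glo luminescence.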

For test [12], the target named is Nuclear receptor ROR-gamma (Homo sapiens) (UniProt P51449). Kind of test: qHTS assay to identify small molecule antagonists of the retinoid-related orphan receptor gamma (ROR-gamma) signaling pathway (AID 1159521; also: nearly all actives have a fitted effect of over 50% in size; also: potency is read from the fitted curve at half-maximal effect). Put shortly:
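CHO Tet-on RORγ, RORE-luc reporter. Cpd 2 h pre-incubation, then dox hyclate 1 uM final, 16 h, 37 C/5% CO2. ONE-Glo luminescence; decrease = antagonist.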

Test [13] in a line: qHTS assay to identify small molecule agonists of the AP-1 signaling pathway - cell viability counter screen (AID 1159525; calls by dose curve; also: nearly all actives have a fitted effect of over 55% in size; also: potency is read from the fitted curve at half-maximal effect). Put shortly:
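Same-well cytotoxicity counter screen of the Tox21 10K library in ME-180 cells. The readout is ATP-dependent luminescence after 5 h compound treatment. Data are normalised to DMSO and tetra n-octyl ammonium bromide controls.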

Test [14] is described as follows: qHTS assay to identify small molecule agonists of the AP-1 signaling pathway (AID 1159526; calls by dose curve).
Test [15] is described as follows: qHTS assay to identify small molecule agonists of the farnesoid-X-receptor (FXR) signaling pathway - cell viability counter screen (AID 743218). Also: nearly all actives have a fitted effect of over 45% in size. Also: potency is read from the fitted curve at half-maximal effect. Put shortly:
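Quantitative HTS counter screen measuring ATP-based viability via CellTiter-Glo luminescence in HEK 293T cells carrying a UAS-driven beta-lactamase reporter, after 16 h compound exposure at 37 C.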

The target of test [16] is Retinoic acid receptor RXR-alpha (Homo sapiens) (UniProt P19793). The experiment in a line: qHTS assay to identify small molecule agonists of the RXR signaling pathway (AID 1159527; calls by dose curve; also: nearly all actives have a fitted effect of over 35% in size). Put shortly:
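Read-out: beta-lactamase FRET ratio (405 nm excitation, 460 and 530 nm emission) after 2 hr substrate loading at room temperature. Cells were RXR-alpha-UAS-bla HEK 293T treated with compounds for 16 hr in 2% charcoal-stripped FBS medium.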

The nature of test [17]: qHTS assay to identify small molecule antagonists of the farnesoid-X-receptor (FXR) signaling pathway - cell viability counter screen (AID 743221; active = well fitted cell-killing curve with a large enough effect in the repeat runs, not every such curve was filed as active; also: nearly all actives have a fitted effect of over 50% in size; also: potency is read from the fitted curve at half-maximal effect). Put shortly: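 Luminescence from CellTiter-Glo measures cytotoxicity in GeneBLAzer FXR-UAS-bla HEK 293T cells. Cells were exposed to compounds with 50 uM chenodeoxycholic acid (final) for 16 h at 37 C, in wells also used for the reporter readout.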

Test [18] is described as follows: qHTS assay to identify small molecule agonists of the endoplasmic reticulum stress response signaling pathway - cell viability counter screen (AID 1159517; calls by dose curve; also: nearly all actives have a fitted effect of over 50% in size; also: potency is read from the fitted curve at half-maximal effect). Put shortly:
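In parallel with the ESRE reporter read, cytotoxicity was scored by CellTiter-Glo luminescence (30 min, room temperature) on HeLa ESRE-bla cells dosed for 5 hr.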

The target in test [19] is Bile acid receptor (Homo sapiens) (UniProt Q96RI1). The experiment in a line: qHTS assay to identify small molecule antagonists of the farnesoid-X-receptor (FXR) signaling pathway (AID 743217; active = well fitted inhibition curve with a large enough effect in the signal ratio in the repeat runs, not every such curve was filed as active; the % refers to the signal ratio). Put shortly:
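Test compounds are pin-transferred onto FXR-bla HEK 293T cells, then chenodeoxycholic acid is added at 50 uM final. After 16 h at 37 °C, LiveBLAzer B/G substrate is applied for 2 h at room temperature and fluorescence read.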

Chain of Peroxisome proliferator-activated receptor delta (Homo sapiens) (Q03181 whole entry, looked up): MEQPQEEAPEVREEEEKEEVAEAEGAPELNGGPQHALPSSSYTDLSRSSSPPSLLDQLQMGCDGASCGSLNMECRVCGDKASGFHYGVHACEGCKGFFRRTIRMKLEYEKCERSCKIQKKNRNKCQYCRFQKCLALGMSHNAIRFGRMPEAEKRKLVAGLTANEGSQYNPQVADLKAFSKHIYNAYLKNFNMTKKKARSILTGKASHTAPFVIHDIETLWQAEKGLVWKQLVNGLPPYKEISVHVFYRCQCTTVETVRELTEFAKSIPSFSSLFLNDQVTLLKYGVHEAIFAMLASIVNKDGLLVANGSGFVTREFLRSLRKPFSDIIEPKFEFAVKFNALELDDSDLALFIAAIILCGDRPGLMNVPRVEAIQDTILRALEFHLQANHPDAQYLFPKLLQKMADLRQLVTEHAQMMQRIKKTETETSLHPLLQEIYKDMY
Chain of Retinoic acid receptor RXR-alpha (Homo sapiens) (P19793 whole entry, looked up): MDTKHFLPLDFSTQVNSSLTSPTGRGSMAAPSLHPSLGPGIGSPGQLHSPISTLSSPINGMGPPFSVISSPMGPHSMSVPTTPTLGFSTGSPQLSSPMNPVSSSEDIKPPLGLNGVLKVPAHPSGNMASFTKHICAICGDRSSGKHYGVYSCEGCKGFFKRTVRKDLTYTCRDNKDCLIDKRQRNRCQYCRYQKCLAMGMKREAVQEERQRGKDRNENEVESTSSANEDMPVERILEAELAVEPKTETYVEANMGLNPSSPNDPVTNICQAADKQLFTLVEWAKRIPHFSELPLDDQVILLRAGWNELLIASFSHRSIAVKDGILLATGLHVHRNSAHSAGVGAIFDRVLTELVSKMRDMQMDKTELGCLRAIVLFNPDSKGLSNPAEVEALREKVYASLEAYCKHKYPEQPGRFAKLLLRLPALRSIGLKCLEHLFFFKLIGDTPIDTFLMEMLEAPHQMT
Chain of Vitamin D3 receptor (Homo sapiens) (P11473 whole entry, looked up): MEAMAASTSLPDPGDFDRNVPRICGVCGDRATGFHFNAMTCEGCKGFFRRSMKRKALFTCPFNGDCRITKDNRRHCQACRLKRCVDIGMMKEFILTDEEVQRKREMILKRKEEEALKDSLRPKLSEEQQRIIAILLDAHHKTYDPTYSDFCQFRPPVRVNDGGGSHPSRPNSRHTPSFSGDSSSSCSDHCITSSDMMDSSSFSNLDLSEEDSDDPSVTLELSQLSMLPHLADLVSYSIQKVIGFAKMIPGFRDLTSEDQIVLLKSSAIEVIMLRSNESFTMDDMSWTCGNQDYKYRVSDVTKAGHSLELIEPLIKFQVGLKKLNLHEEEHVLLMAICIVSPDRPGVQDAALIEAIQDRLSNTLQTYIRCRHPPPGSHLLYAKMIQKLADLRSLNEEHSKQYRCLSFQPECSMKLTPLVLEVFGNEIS
Chain of Bile acid receptor (Homo sapiens) (Q96RI1 whole entry, looked up): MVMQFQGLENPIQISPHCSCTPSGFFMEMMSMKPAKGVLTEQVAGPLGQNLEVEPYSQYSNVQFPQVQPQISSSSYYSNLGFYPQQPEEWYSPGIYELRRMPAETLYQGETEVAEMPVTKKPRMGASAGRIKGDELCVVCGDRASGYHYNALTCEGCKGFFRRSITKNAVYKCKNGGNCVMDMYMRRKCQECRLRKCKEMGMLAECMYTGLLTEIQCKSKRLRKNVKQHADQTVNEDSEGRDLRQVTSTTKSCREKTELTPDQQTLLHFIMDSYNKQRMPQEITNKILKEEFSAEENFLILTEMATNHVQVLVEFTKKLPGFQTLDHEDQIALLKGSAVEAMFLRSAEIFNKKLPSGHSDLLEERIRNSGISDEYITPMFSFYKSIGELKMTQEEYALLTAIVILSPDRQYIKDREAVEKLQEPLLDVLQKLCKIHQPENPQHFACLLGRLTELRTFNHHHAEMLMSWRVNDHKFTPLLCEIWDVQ

Regarding `O=[N+]([O-])c1ccc(CCl)cc1`, the Potency entry in test [1], in test [2], in test [3], in [4], in test [5] and in test [6] was “inactive” throughout. The Potency result in [7], in test [8], in [9], in test [10], in test [11] and in test [12] was “inactive” in each case. Further, the Potency result in [13] and in [14] was “inactive” throughout.
With `CCCCC/C=C\C/C=C\C/C=C\C/C=C\CCCC(=O)NCC(=O)O`, the Potency in test [15] is 29.8 µM (active). In addition, the Potency entry in test [5], in [9], in test [10], in test [11] and in test [16] was “inactive” each time.
For the compound `CN=C=O`, the Potency entry in test [1], in test [2], in [4], in [15], in test [17] and in test [7] was “inactive” throughout. Besides, the Potency entry in test [8], in test [9], in test [10], in test [12], in [13] and in test [14] was “inactive” each time.
Take `O=[N+]([O-])C(Br)Br`: the Potency entry in test [1], in test [2], in test [3], in test [4], in test [15] and in [17] was “inactive” in each case. Besides, the Potency entry in test [5], in [8], in test [9], in [12], in test [13] and in test [14] was “inactive” each time. For the same compound, in [16], the Potency result is “inactive”. The Potency in test [18] is 55 µM (active); in test [11], 21.7 µM (active).
As for `O=Cc1ccccc1`, the Potency result in test [1], in test [2], in [19], in test [15], in test [17] and in [5] was “inactive” throughout. Moreover, the Potency result in [6], in [9], in [10], in [11], in [12] and in [13] was “inactive” in each case. Moreover, in test [14], the Potency entry is “inactive”.
In the case of `CN1C(=O)[C@@H](NC(=O)c2cc3ccccc3[nH]2)N=C(c2ccccc2)c2ccccc21`, the Potency entry in test [1], in test [3], in test [17], in [5], in test [6] and in [8] was “inactive” in each case. Moreover, the Potency entry in test [9], in test [18], in test [11], in [12], in test [13] and in test [16] was “inactive” each time.
Take `[Cl][Hg][c]1ccccc1`: the Potency in [1] was 0.977 µM (active); in [3] it was 2.19 µM (active); in test [15], 1.55 µM (active); in test [17] it was 1.38 µM (active); in [7], 0.692 µM (active); in test [8], 0.692 µM (active). Further, the Potency in test [9] was 3.89 µM (active); in test [18] it was 11 µM (active); in test [11], 1.09 µM (active); in test [12] it was 0.611 µM (active); in test [13] it was 1.38 µM (active). Moreover, the Potency entry in test [5] is “inactive”.
For `C#CC1(O)CCCCC1`, the Potency result in test [1], in test [3], in [15], in test [17], in test [8] and in [9] was “inactive” throughout. For the same compound, the Potency entry in test [18], in test [11], in [12], in test [13] and in test [14] was “inactive” each time.
